Results on 8 compounds are retold here after PubChem BioAssay (Tox21).

The structures appear in SMILES notation. Records with an inconclusive call do not appear. The source holds several records for some structures; these can differ, active in one and inactive in another. Active and inactive are the calls of the source. Unless noted, calls come from the whole dose curve; as a rule, active = well fitted curve in the direction sought with a large enough effect in the repeat runs; inconclusive = weak or mixed curves; inactive = no such curve, though single readings can be large; an effect the other way counts as inactive or inconclusive.

Assay [1] concerns the target Estrogen receptor (Homo sapiens) (UniProt P03372). In words: qHTS assay to identify small molecule antagonists of the estrogen receptor alpha (ER-alpha) signaling pathway using the BG1 cell line in the presence of 0.1 nM 17-beta-estradiol (AID 1259244). Note: nearly all actives have a fitted effect of over 50% in size. The method, boiled down: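 Estradiol at 0.1 nM (final) stimulates the endogenous ER-alpha of VM7Luc4E2 cells carrying an ERE-driven luciferase; compounds are co-incubated 22 h at 37C and luciferase output quantified by luminescence.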
(In general: qHTS replaces the single test concentration by a dilution series.)

A short description of assay [2]: qHTS assay to identify small molecule HDAC inhibitors (AID 1259364).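 Note: wild-type HCT-116 cells with endogenous class I/II HDAC activity; top concentration of the series differs between compounds; nearly all actives have a fitted effect of over 45% in size.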 The method, boiled down:
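Read-out: luminescence of HDAC-Glo I/II reagent, 30 min RT, reflecting class I/II deacetylase activity in whole HCT-116 cells pre-exposed 2 h to DMSO-dissolved compounds.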

Assay [3] is described as follows: qHTS assay to identify small molecule HDAC inhibitors - cell viability counter screen (AID 1259365). Note: series mostly up to about 92 µM; nearly all actives have a fitted effect of over 50% in size. The method, boiled down: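 Wild-type HCT-116 cells, 1,500/well, cultured overnight, then compound-treated 2 h at 37 C. Viability measured as ATP luminescence with CellTiter-Glo after 30 min at room temperature.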
Assay [4] is described as follows: qHTS assay to identify small molecule agonists of the sonic hedgehog signaling (Shh) pathway - cell viability counter screen (AID 1259366). Note: nearly all actives have a fitted effect of over 50% in size. The method, boiled down: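 NIH/3T3-derived Gli1-Luc reporter cells, 2,000 per well, received compound after 4 h and were treated about 23 h at 37C. Viability measured in the same wells by CellTiter-Fluor fluorescence after 1 h.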

Assay [5] in a line: qHTS assay to identify small molecule antagonists of the sonic hedgehog signaling (Shh) pathway - cell viability counter screen (AID 1259367). Note: nearly all actives have a fitted effect of over 55% in size. The method, boiled down:
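NIH/3T3-derived Gli1-Luc reporter cells (2,000 per well) rested 4 hr at 37 C, then received DMSO compounds plus conditioned medium. After 23 hr of treatment, CellTiter-Fluor was added for 1 hr at 37C and fluorescence read.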

A short description of assay [6]: qHTS assay to identify small molecule agonists of the sonic hedgehog signaling (Shh) pathway (AID 1259368; calls by dose curve;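 note: NIH/3T3-derived 3T3Gli1-Luc cells carrying a stable Gli1-driven firefly luciferase reporter; series mostly up to about 92 µM; nearly all actives have a fitted effect of over 15% in size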). The method, boiled down: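 A Gli1 transcriptional response element controlled firefly luciferase in 3T3Gli1-Luc cells. Compounds and a positive control were added 4 hr after plating, and cells were incubated a further 24 hr at 37 C before luminescence detection.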

Assay [7] can be described thus: qHTS assay to identify small molecule antagonists of the sonic hedgehog signaling (Shh) pathway (AID 1259369; calls by dose curve; note: nearly all actives have a fitted effect of over 45% in size; note: potency is the fitted concentration of half-maximal effect). The method, boiled down:
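For antagonist detection, the reporter line received test compounds together with conditioned medium, incubated 24hr at 37 C, 5% CO2, then luminescence was recorded following 30min room-temperature luciferase reagent incubation.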

For assay [8], the target named is Estrogen receptor beta (Homo sapiens) (UniProt Q92731). Kind of assay: qHTS assay to identify small molecule agonists of the estrogen receptor beta (ER-beta) signaling pathway (AID 1259377; active = well fitted activation curve with a large enough effect in the signal ratio in the repeat runs, not every such curve was filed as active; the % refers to the signal ratio). The method, boiled down:
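ER-beta-UAS-bla HEK293T cells in medium with 2% charcoal-stripped FBS were exposed to compounds for 16 h at 37C. Beta-lactamase reporter activity was read as fluorescence after 2 h with LiveBLAzer B/G FRET substrate at room temperature.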

Assay [9] has the same target. Kind of assay: qHTS assay to identify small molecule antagonists of the estrogen receptor beta (ER-beta) signaling pathway (AID 1259378; active = well fitted inhibition curve with a large enough effect in the signal ratio in the repeat runs, not every such curve was filed as active; the % refers to the signal ratio). The method, boiled down:
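ER-beta-UAS-bla HEK293T (GripTite) cells in 2% charcoal-stripped FBS medium were preincubated 6 hr at 37C, dosed with compound, then stimulated with 1 nM E2 (final) for 16 hr; beta-lactamase reporter read by B/G FRET fluorescence after 2 hr substrate loading.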

Assay [10] in a line: qHTS assay to identify small molecule agonists of the androgen receptor (AR) signaling pathway in the presence of an antagonist - cell viability counter screen (AID 1259379).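 Note: MDA-kb2 human breast cancer cells carrying an MMTV luciferase reporter; series mostly up to about 92 µM; nearly all actives have a fitted effect of over 25% in size.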 The method, boiled down:
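Seed MDA-kb2 at 3,000 cells/well; incubate 5 hr, 37C, 0% CO2. Add nilutamide to 3.0uM final, then pin compounds at 15 concentrations. Incubate 16 hr. Add CellTiter-Fluor at 15 hr, read fluorescence after 1 hr.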

Assay [11] in a line: qHTS assay to identify small molecule agonists of the estrogen receptor beta (ER-beta) signaling pathway - cell viability counter screen (AID 1259380). Note: nearly all actives have a fitted effect of over 30% in size. Note: potency is the fitted concentration of half-maximal effect. The method, boiled down:
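CellTiter-Glo read, 30 min RT, same wells as bla assay; cells ER-beta-UAS-bla HEK293T; 16 hr compound, 37C; medium 2% charcoal-stripped FBS.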

Assay [12] can be described thus: qHTS assay to identify small molecule antagonists of the estrogen receptor beta (ER-beta) signaling pathway - cell viability counter screen (AID 1259382). Note: series mostly up to about 92 µM; nearly all actives have a fitted effect of over 55% in size. The method, boiled down: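 In this multiplexed counter screen, cells were seeded at 2,000 per well in medium with 2% charcoal-stripped FBS and incubated 6 hr before compound and 1nM final E2 were added. Sixteen hours later, ATP-based luminescence reported viability.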

For assay [13], the target named is Estrogen receptor (Homo sapiens) (UniProt P03372). Kind of assay: qHTS assay to identify small molecule agonists of the estrogen receptor alpha (ER-alpha) signaling pathway in the presence of an antagonist (AID 1259383; calls by dose curve; note: top concentration of the series differs between compounds; nearly all actives have a fitted effect of over 15% in size). The method, boiled down:
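Stably transfected VM7Luc4E2 reporter cells, kept 5 days in charcoal-stripped serum, received ICI-182,780 at 10.0nM final before compound addition. Following 22hr incubation at 37C and 5% CO2, luciferase signal was read by luminescence.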

Assay [14] is described as follows: qHTS assay to identify small molecule agonists or antagonists of the thyroid stimulating hormone receptor (TSHR) signaling pathway - wild type cell line counter screen (AID 1259384; calls by dose curve). The method, boiled down: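 Wild-type HEK293 cells were plated 18 h at 37 C/5% CO2, pin-dosed with compound plus Ro20-1724 medium, held 30 min at room temperature, then given cAMP-d2 and anti-cAMP-cryptate; fluorescence was read after 1 h. Fifteen concentrations, triplicate.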

Assay [15] addresses Thyrotropin receptor (Homo sapiens) (UniProt P16473). Kind of assay: qHTS assay to identify small molecule antagonists of the thyroid stimulating hormone receptor (TSHR) signaling pathway (AID 1259385; calls by dose curve; note: nearly all actives have a fitted effect of over 20% in size). The method, boiled down:
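TSHR-HEK293 cells were plated and held 18 h at 37C/5% CO2, then given compound plus Ro20-1724 and stimulated with TSH at 1.5 ng/mL final. After 30 min at room temperature, cAMP was detected with cAMP-d2/anti-cAMP-cryptate (1 h) by fluorescence.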

Assay [16] can be described thus: qHTS assay to identify small molecule agonists of the estrogen receptor alpha (ER-alpha) signaling pathway in the presence of an antagonist - cell viability counter screen (AID 1259386).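 Note: series mostly up to about 92 µM; cells exposed to compounds for 22 h at 37 °C before the viability read; nearly all actives have a fitted effect of over 30% in size.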 The method, boiled down:
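Viability counter screen using VM7Luc4E2 (full-length ER-alpha, four ERE-luciferase). The cells were treated with compounds alongside ICI-182,780 10.0nM for 22hr, and live-cell protease fluorescence was quantified with CellTiter-Fluor.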

For assay [17], the target named is Progesterone receptor (Homo sapiens) (UniProt P06401). Kind of assay: qHTS assay to identify small molecule agonists of the progesterone receptor (PR) signaling pathway (AID 1346784; calls by dose curve; note: nearly all actives have a fitted effect of over 30% in size). The method, boiled down:
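PR-UAS-bla HEK 293T cells (beta-lactamase reporter under UAS) in 2% charcoal-stripped FBS, dosed with 23 nL compound after 6 hr, incubated 16hr at 37C. LiveBLAzer B/G FRET substrate added, fluorescence read after 2 hours.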

Assay [18] has the same target. Kind of assay: qHTS assay to identify small molecule antagonists of the progesterone receptor (PR) signaling pathway (AID 1346795; active = well fitted inhibition curve with a large enough effect in the signal ratio in the repeat runs, not every such curve was filed as active; the % refers to the signal ratio). The method, boiled down: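 PR-UAS-bla HEK293T cells with beta-lactamase reporter under UAS control, in 2% charcoal-stripped FBS, treated with compounds plus 1 nM promegestone (R5020, final) for 16 hr at 37C. Read-out: FRET beta-lactamase substrate fluorescence after 2 hr at room temperature.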

Assay [19] can be described thus: qHTS assay to identify small molecule antagonists of the progesterone receptor (PR) signaling pathway - cell viability counter screen (AID 1346798). Note: series mostly up to about 92 µM; nearly all actives have a fitted effect of over 50% in size. The method, boiled down: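 PR-UAS-bla HEK293T cells, 3,000/well in 2% charcoal-stripped FBS medium, dosed with compounds plus R5020 agonist and incubated 16 h at 37C. Viability then measured in the same wells by CellTiter-Glo luminescence after 30 min at RT.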

For assay [20], the target named is Androgen receptor (Homo sapiens) (UniProt P10275). In words: qHTS assay to identify small molecule agonists of the androgen receptor (AR) signaling pathway in the presence of an antagonist (AID 1259381; calls by dose curve; note: nearly all actives have a fitted effect of over 15% in size). The method, boiled down:
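Test compounds at 15 concentrations were incubated for 16hr with MDA-kb2 reporter cells in presence of 3.0uM nilutamide (final). Signal: ONE-Glo luciferase luminescence.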

Chain of Estrogen receptor (Homo sapiens) (P03372 whole entry, looked up): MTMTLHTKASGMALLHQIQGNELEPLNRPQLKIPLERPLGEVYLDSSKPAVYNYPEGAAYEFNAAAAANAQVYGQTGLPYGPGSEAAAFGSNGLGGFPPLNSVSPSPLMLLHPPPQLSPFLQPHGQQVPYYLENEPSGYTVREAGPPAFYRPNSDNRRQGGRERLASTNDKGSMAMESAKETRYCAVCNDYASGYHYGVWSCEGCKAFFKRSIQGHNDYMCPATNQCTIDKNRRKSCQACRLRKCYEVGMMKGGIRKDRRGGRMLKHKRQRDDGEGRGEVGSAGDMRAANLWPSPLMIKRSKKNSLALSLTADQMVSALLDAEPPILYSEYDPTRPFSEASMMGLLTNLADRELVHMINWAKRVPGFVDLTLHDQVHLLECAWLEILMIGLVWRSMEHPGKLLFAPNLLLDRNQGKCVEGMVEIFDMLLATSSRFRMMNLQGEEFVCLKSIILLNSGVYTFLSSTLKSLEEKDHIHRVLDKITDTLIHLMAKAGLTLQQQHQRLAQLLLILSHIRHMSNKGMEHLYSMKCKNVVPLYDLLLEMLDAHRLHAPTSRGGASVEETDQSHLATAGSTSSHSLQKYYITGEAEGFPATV
Chain of Estrogen receptor beta (Homo sapiens) (Q92731 whole entry, looked up): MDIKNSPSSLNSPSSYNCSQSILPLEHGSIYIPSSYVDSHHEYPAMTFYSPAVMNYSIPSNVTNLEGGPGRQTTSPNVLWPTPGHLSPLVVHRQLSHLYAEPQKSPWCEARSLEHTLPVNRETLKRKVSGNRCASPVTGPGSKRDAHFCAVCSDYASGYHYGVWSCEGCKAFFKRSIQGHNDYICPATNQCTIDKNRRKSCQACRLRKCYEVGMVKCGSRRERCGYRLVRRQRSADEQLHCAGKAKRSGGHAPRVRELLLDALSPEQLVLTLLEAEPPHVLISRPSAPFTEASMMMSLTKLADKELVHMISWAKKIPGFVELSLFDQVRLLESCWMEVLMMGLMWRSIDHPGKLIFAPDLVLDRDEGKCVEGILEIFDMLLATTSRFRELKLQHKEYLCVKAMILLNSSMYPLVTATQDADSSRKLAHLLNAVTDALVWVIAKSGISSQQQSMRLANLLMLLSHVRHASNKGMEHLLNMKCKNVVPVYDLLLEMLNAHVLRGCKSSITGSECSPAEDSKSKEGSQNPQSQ
Chain of Progesterone receptor (Homo sapiens) (P06401 whole entry, looked up): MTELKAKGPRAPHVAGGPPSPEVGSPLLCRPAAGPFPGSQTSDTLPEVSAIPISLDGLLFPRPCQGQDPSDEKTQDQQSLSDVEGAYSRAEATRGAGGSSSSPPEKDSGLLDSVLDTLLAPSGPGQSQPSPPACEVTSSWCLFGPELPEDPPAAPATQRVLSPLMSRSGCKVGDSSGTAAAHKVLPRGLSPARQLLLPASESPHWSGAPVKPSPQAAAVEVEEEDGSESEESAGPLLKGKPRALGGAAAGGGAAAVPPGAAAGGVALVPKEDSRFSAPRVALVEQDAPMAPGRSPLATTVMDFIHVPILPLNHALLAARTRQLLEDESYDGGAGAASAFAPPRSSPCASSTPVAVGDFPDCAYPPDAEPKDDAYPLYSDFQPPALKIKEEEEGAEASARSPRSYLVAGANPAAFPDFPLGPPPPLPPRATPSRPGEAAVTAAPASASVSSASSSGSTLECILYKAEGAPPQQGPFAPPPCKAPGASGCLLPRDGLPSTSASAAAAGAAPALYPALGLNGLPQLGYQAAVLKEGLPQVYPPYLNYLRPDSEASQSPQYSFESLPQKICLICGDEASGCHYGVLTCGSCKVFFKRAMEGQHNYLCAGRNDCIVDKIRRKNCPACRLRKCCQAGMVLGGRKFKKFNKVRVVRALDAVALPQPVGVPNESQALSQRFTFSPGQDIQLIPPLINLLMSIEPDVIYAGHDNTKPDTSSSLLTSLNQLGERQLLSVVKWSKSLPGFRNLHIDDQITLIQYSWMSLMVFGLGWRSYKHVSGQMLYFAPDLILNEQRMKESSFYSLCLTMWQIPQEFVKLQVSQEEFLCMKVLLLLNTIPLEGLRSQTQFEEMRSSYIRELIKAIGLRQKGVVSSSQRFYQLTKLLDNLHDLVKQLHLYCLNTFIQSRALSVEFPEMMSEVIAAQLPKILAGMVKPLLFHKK
Chain of Thyrotropin receptor (Homo sapiens) (P16473 whole entry, looked up): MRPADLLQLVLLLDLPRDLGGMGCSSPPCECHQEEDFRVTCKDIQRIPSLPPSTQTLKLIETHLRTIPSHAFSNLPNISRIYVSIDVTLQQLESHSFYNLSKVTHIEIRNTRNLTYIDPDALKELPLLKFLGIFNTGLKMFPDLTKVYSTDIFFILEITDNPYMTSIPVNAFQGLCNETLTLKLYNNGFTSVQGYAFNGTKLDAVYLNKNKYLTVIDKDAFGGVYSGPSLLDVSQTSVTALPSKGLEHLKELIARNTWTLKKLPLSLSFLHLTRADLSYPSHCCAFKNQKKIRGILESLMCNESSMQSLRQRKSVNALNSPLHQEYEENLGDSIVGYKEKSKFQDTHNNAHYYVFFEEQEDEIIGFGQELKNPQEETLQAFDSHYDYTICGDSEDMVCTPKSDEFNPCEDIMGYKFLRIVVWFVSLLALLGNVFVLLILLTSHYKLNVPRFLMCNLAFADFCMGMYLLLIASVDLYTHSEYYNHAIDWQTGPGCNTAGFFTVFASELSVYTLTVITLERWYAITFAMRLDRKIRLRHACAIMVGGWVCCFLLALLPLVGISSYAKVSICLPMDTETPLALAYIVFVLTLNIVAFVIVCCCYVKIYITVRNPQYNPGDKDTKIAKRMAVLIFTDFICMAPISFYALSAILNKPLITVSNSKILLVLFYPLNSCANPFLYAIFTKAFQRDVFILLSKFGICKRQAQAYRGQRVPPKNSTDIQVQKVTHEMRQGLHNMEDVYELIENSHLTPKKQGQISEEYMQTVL
Chain of Androgen receptor (Homo sapiens) (P10275 whole entry, looked up): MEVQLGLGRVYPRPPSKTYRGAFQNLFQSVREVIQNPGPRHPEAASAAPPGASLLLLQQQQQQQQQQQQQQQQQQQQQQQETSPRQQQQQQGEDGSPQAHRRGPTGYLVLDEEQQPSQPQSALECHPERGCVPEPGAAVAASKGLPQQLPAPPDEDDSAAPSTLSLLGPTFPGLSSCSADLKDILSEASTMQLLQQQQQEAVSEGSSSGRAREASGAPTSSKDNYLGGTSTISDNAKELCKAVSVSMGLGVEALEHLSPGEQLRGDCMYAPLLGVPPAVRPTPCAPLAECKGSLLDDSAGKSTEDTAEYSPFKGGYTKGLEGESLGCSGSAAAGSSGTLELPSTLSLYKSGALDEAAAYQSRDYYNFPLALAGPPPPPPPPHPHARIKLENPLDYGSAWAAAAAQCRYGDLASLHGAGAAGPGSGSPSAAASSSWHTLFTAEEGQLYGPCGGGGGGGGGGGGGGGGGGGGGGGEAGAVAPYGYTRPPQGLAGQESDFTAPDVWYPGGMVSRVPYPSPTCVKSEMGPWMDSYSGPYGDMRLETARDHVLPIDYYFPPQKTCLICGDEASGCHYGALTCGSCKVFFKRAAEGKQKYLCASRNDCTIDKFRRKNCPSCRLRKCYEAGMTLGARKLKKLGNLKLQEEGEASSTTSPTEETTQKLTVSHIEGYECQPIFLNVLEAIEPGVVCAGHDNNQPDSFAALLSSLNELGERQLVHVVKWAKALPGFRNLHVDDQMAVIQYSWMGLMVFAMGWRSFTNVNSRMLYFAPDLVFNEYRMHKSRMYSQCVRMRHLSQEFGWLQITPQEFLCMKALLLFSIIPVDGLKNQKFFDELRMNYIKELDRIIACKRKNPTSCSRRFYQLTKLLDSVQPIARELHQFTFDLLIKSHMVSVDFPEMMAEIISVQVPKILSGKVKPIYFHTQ

With `Cc1ccccc1O`, the Potency entry in [1], in [2], in assay [4], in assay [5], in assay [7] and in [8] was “inactive” throughout. Also, the Potency result in assay [11], in assay [12], in assay [13], in assay [15], in assay [18] and in assay [19] was “inactive” throughout. Also, the outcome in [3], in [6], in [9], in assay [10], in [14] and in assay [16] was inactive. For the same compound, the call in assay [17] was inactive.
With `c1cc2c3c(cccc3c1)CC2`, the Potency result in assay [1], in assay [2], in assay [4], in assay [5], in [7] and in assay [8] was “inactive” each time. Besides, the Potency result in assay [11], in assay [12], in assay [13], in [15], in assay [18] and in [19] was “inactive” each time. The call in assay [3], in assay [6], in [9], in assay [10], in [20] and in [14] was inactive. Besides, the result in assay [16] and in assay [17] was inactive.
Regarding `Nc1ccccc1C(=O)O`, the Potency entry in assay [1], in assay [2], in assay [4], in [5], in assay [7] and in assay [8] was “inactive” each time. Further, the Potency entry in [11], in assay [12], in [13], in assay [15], in assay [18] and in assay [19] was “inactive” in each case. Moreover, the compound was classed as inactive in assay [3], in [6], in assay [10], in assay [14], in assay [16] and in assay [17].
In the case of `O=[N+]([O-])c1ccccc1`, the Potency entry in [1], in assay [2], in [4], in [5], in assay [7] and in [8] was “inactive” in each case. The Potency result in [11], in assay [12], in assay [13], in assay [15], in [18] and in [19] was “inactive” in each case. Moreover, the result in assay [3], in assay [6], in assay [10], in assay [14], in [16] and in assay [17] was inactive.
For the compound `CC(Oc1ccc(Cl)cc1Cl)C(=O)O` (stereo not drawn), the Potency result in assay [1], in assay [2], in assay [4], in [5], in [7] and in assay [11] was “inactive” each time. Moreover, the Potency result in [12], in assay [13], in [15], in assay [18] and in [19] was “inactive” in each case. The outcome in assay [3], in [6], in assay [10], in assay [14], in assay [16] and in assay [17] was inactive.
Take `CCCCN(CCCC)SN(C)C(=O)Oc1cccc2c1OC(C)(C)C2`: the Potency result in [1], in [2], in [4], in assay [5], in assay [11] and in assay [12] was “inactive” in each case. Moreover, the Potency result in [13], in [18] and in [19] was “inactive” in each case. The compound was classed as inactive in assay [3], in assay [6], in assay [10], in assay [14], in [16] and in assay [17]. Moreover, the Potency in assay [7] is 31.1 µM (active) and inactive.
Regarding `Cn1cc(-c2ccccc2)c(=O)c(-c2cccc(C(F)(F)F)c2)c1`, the Potency entry in [1], in assay [2], in assay [7], in assay [12], in assay [13] and in assay [15] was “inactive” each time. The Potency entry in [18] and in [19] was “inactive” in each case. The outcome in assay [3], in assay [6], in assay [10] and in [17] was inactive. For the same compound, the Potency in [11] was 59.6 µM (active).
As to `CCC[CH2][Sn]([Cl])([Cl])[Cl]`, the Potency result in assay [1], in assay [2], in assay [4], in assay [5], in assay [7] and in assay [11] was “inactive” each time. The Potency entry in assay [12], in assay [13], in assay [15], in [18] and in assay [19] was “inactive” in each case. For the same compound, the compound was classed as inactive in [3], in assay [6], in [10], in assay [14], in [16] and in assay [17].
